The assay has as its system Trypanosoma brucei. As to the kind of experiment: Trypanosoma brucei 72 hour study. Type of assay: functional, organism-based. Further details: scale not given: in the data most compounds retested in dose-response had high values.

These results are taken from ChEMBL document CHEMBL3988442, “University of Dundee, Small-Polar-MMV Screening Library” (2021).

Screen size: about 66,000 compounds; about 960 (1.5%) showed an effect of 50% or more. Only a selection was taken, and strong results are over-represented in it overall.

As to `O=C(Nc1cccn(Cc2ccc(F)cc2)c1=O)c1csnn1`, the “Percent Effect” value (30 µM, 30.03 µM) is given as -24.79%.
With `CN(C(=O)Cc1ccccc1Cl)C1CCN(c2ccccn2)CC1`, the “Percent Effect” value by setting is: (10 µM) -27.72%; (30.3 µM, […]) 20.76%.
As for `Cn1cc(C(O)CNC(=O)c2ccc(F)cc2Cl)cn1` (configuration not stated), the “Percent Effect” value (30 µM, 30.03 µM) was 3.538%.
In the case of `CCN1Cc2nc(OC)c(CNC(=O)CCC3CCCC3)cc2C1=O`, the “Percent Effect” value (30 µM, 30.03 µM) is -13.67%.
For the molecule `O=C(C1CC=CC1)N1C[C@@H](OCc2cccnc2)[C@H]2OCCC[C@H]21.O=C(O)C(F)(F)F`, the “Percent Effect” value (30 µM, 30.03 µM) is 39.05%.
Regarding `CCc1nccn1-c1cncc(C2CCCN2)n1.Cl` (configuration not stated), the “Percent Effect” value (30.3 µM, […]) is -8.115%.
As to `N#Cc1cccc(CN2Cc3nccn3CC(CN3CCCC3)C2)c1.O=C(O)C(F)(F)F.O=C(O)C(F)(F)F` (configuration not stated), the “Percent Effect” value (30 µM, 30.03 µM) is listed as -41.66%.
Regarding `Cc1cc(N2CCC(Cc3ccccc3)CC2)nc(-c2ccncc2)n1`, the “Percent Effect” value (30.3 µM, […]) was found to be 99.65%.
`CC(=O)NCC1CCN(c2cc(C)nc(-c3ccncc3)n2)CC1`: for the setting “10 µM”, the “Percent Effect” value was -42.73%.
`Cc1cc(N2CCC(CC(N)=O)CC2)nc(-c2ccncc2)n1`: the “Percent Effect” value (30.3 µM, […]) is listed as 0.7336%.
Take `Cc1ccc(C(=O)N2CCC3(CC2)CC(N2CCCC2)C3)cc1.O=C(O)C(F)(F)F`: the “Percent Effect” value (30.3 µM, […]) is -4.803%.
On the same count and under the same terms, as for `Cc1ccc(N2CCC3(CN(Cc4cccs4)CCC3(F)F)C2)nn1.O=C(O)C(F)(F)F` (configuration not stated), the figure is -34.83%; as for `Cc1ccc(CN2CCn3c(C(=O)N(C)C)cnc3C2)cc1.O=C(O)C(F)(F)F`, -165%; as for `Cl.Cn1cc([C@@H]2CN(S(=O)(=O)c3cccnc3)C[C@H]2N)c2ccncc21`, -9.979%.
The same measure, in the same setting: then `Cl.Cn1cc([C@@H]2CN(S(C)(=O)=O)C[C@H]2N)c2ccncc21`, with -16.68%; and `Cl.Cn1cc([C@@H]2CN(S(=O)(=O)c3ccccc3F)C[C@H]2N)c2ccncc21`, with 53.59%.
With `CCCn1c(=O)n(CCC(=O)N(C)Cc2ccc(C)o2)c2ccccc21`, the “Percent Effect” value (30 µM, 30.03 µM) is reported as -21.38%.
Consider `O=C(O)C(F)(F)F.O=C(O)C(F)(F)F.c1csc(CN2Cc3nc(CN4CCCC4)oc3C2)c1`, for which, where the note is “30.3 µM, […]”, the “Percent Effect” value is -24.4%.
In the case of `Cc1cc(C)c2cc(CNC3CCCCC3)c3nn(C)c(=O)n3c2c1`, the “Percent Effect” value (30.3 µM, […]) amounted to 100.6%.
Same read-out and setting: as for `Cc1cc2occ(CC(=O)N3CCC(O)(CN(C)C)C3)c2cc1Cl` (configuration not stated), the figure is 99.94%; as for `CC(C)NC1CCc2[nH]c(=O)ccc2C1.O=C(O)C(F)(F)F` (configuration not stated), -14.11%.
On the same count and under the same terms, as for `CC[C@H](C)[C@H](N)C(=O)N1CC(=O)c2sc(NC3CCCCC3)nc2C1`, the figure is 89.66%.
In the case of `COc1cc(CCC(=O)N2CCC(c3cc4ncc(C)nc4[nH]3)C2)on1` (configuration not stated), the “Percent Effect” value (30.3 µM, […]) is 31.83%.
As to `CN(C)S(=O)(=O)N1CCC2(COCc3cnc(NCC4CC4)nc32)C1` (configuration not stated), under “30 µM, 30.03 µM”, the “Percent Effect” value is -49.38%.
Same read-out and setting: then `CC1=C[C@@H](CN2CCN(C)CC2)[C@H](C(C)C)C[C@H]1Cc1nnc(C)o1`, with 28.22%; and `O=C(O)C(F)(F)F.O=C(O)C(F)(F)F.O=C(c1cccnc1)N1CCn2nnc(COc3ccccn3)c2C1`, with 20.03%.
With `Cc1cccc(CNCC2COC3(CCCC3)O2)c1C` (configuration not stated), the “Percent Effect” value (30 µM, 30.03 µM) is -15.5%.
Consider `Fc1ccc(CNCc2nnc3n2CC(C(F)(F)F)CC3)cc1` (configuration not stated), for which the “Percent Effect” value (30 µM, 30.03 µM) was -35.58%.
For the molecule `CN(C)c1ncc2c(O)nc(C3CCNCC3)cc2n1.Cl`, the “Percent Effect” value (30.3 µM, […]) came out at -29.5%.
On the same count and under the same terms, then `O=C(CC1CCCC1)N1CCn2cc(Cn3cccn3)nc2C1.O=C(O)C(F)(F)F`, with -840.1%; and `O=C(NC1CC1)C1=CC2(CCN(CCO)CC2)c2ccccc21.O=C(O)C(F)(F)F`, with -19.93%; and `CN1CCO[C@@H]2CN(C(=O)NCc3ccccc3)CC[C@@H]2C1.O=C(O)C(F)(F)F`, with -54.53%.
Consider `I.c1ccc(OCCNC2=NCCCN2)cc1`, for which, under “30 µM, 30.03 µM”, the “Percent Effect” value amounted to -0.004482%.
Same read-out and setting: then `Cn1ccnc1-c1ccc(NCCC2COc3ccccc3O2)nn1` (configuration not stated), with -17.77%.
`Cl.Cn1cc(CN(Cc2ccccc2)Cc2ccccn2)cn1`: where the note is “30.3 µM, […]”, the “Percent Effect” value was -17.42%.
Same read-out and setting: then `COc1ccc(CN2CCC3(CC2)CCN(CC(C)C)C3=O)cc1.O=C(O)C(F)(F)F`, with 0.8917%.
Regarding `O=C1OCCN1CCCN1CCCC1c1ccc(O)cc1` (configuration not stated), the “Percent Effect” value (30.3 µM, […]) is reported as -41.53%.
Still for that read-out and setting: as for `Cl.O=C(c1cc2c(s1)CCCC2)N1CCc2nc(C3CCCN3)ncc2C1` (configuration not stated), the figure is 6.632%; as for `O=C(Cn1ccc2ccccc21)Nc1cc(N2CCCC2)ncn1`, 1.206%; as for `Cc1ncsc1C(=O)N1CC[C@@]2(O)CCN(C(=O)N3CCCC3)C[C@H]2C1`, -70.48%.
In the case of `Cn1ccc2c(C(=O)N3CCC(C(N)=O)CC3)cccc21`, for the setting “30 µM, 30.03 µM”, the “Percent Effect” value came out at 51.42%.
Turning to `CN(C)C(=O)CN1C(=O)C[C@@H]2[C@@H]1CCN2Cc1cccc(C#N)c1.O=C(O)C(F)(F)F`, the “Percent Effect” value (30.3 µM, […]) is -180.8%.
Same read-out and setting: then `Cl.Fc1ccc(-c2cnc(C3CCCN3)cn2)cc1` (configuration not stated), with 19.97%.
On the same count and under the same terms, as for `CN(C)C[C@]12COC[C@H]1CN(Cc1ccc3c(c1)OCO3)C2.O=C(O)C(F)(F)F.O=C(O)C(F)(F)F`, the figure is 5.402%.
Same read-out and setting: then `N#Cc1cn(C2CC2)c(=O)n(Cc2ncc(-c3cccs3)o2)c1=O`, with 55.83%; and `CC(=O)N1CCC(c2c(CN(C)C)cnc3cc(C)nn23)CC1`, with -17.17%.
